# PLC-gamma1 inh: inhibitors of human phospholipase C gamma1; P19174; purified PLC-gamma1, fluorogenic substrate, fluorescence; inhibition, % at 12.2 µM; 370,000 compounds, 0.84% hits; AID 720700; in the data active means inhibition above about 9.5%
# Target sequence (P19174 whole entry, looked up): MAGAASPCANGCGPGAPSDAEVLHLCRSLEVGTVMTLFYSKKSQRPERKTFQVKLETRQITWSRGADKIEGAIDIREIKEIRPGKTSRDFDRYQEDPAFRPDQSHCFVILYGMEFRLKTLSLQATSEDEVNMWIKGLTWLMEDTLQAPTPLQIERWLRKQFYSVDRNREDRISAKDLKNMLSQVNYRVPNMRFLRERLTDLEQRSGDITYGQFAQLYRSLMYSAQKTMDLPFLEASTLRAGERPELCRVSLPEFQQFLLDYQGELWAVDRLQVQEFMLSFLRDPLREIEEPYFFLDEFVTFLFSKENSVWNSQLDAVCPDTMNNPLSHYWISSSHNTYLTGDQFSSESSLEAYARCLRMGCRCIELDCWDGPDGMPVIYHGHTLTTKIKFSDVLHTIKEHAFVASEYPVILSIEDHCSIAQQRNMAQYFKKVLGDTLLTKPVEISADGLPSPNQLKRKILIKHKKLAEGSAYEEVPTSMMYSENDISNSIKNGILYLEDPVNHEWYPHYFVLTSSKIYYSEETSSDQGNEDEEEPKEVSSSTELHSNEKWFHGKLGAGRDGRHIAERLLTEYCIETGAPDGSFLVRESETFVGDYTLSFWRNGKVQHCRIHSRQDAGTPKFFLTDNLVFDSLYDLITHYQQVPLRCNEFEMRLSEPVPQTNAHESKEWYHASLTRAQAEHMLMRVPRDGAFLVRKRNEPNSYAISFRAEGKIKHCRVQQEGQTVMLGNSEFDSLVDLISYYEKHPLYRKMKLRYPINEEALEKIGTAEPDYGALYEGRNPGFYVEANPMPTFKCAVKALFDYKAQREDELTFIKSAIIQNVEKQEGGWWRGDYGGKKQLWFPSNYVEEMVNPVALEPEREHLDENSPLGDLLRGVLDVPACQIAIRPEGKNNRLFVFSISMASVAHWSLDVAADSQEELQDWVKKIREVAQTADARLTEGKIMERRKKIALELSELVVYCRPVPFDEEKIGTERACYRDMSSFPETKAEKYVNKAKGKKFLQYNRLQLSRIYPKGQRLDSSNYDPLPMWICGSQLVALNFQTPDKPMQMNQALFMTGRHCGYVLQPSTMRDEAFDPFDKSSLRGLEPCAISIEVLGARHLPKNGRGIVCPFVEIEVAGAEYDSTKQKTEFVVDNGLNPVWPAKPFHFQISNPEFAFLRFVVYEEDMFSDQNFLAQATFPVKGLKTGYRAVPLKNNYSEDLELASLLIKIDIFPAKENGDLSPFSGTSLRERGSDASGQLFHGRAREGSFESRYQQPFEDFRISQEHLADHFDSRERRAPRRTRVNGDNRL
# ADAM17 inh: ADAM17 inhibition, QFRET primary screen; inhibition, % at 6.95 µM; 370,000 compounds, 0.83% hits; recombinant ADAM17, EDANS/DABCYL FRET peptide cleavage;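 active means inhibition above the mean of compounds lying between control limits plus 3 SD, set per campaign, cut at about 8.5% in these data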;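 further: 0% = DMSO-only wells as the low control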
# KLK7 zymogen act: activates the human kallikrein-7 zymogen; P49862; purified proKLK7, EDANS-DABCYL substrate fluorescence; 100% is mature enzyme control, 0% vehicle; activation, % at 7 µM; 370,000 compounds, 0.9% hits; AID 652039;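 active means activation above the mean of all tested compounds plus 3 SD, computed per campaign excluding outliers beyond control limits, cut at about 13% in these data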
# ADAM10 inh: inhibits human ADAM10; recombinant ADAM10, EDANS/DABCYL FRET peptide cleavage, 3 h; inhibition, % at 7 µM; 370,000 compounds, 0.62% hits; AID 720582;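 active means inhibition above a per-campaign cutoff equal to the mean of compounds falling between control-based bounds plus 3 SD, cut at about 20% in these data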;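 further: 0% = DMSO wells while the 100% control is not disclosed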
# PLCb3 inh: PLC-beta3 (human) inhibition, primary screen. Q01970. Purified PLC-beta3, fluorogenic substrate, fluorescence. inhibition, % at 12.2 µM. 370,000 compounds, 0.18% hits; in the data active means inhibition above about 11%;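 further: 0% = median of compound wells on plate and 100% = full blocker control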
# KLK7 act conf: confirmation of human kallikrein-7 zymogen activators | shares compounds with KLK7 zymogen act | purified proKLK7, EDANS-DABCYL substrate fluorescence; scaled: vehicle 0, mature enzyme 100 | activation, % at 7 µM | 3,200 compounds, 68% hits;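 active means activation, as change over the incubation, above the mean of all tested compounds plus 3 SD, cut at about 13% in these data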
# EDANS-DABCYL int: counter-screen for kallikrein-7 activators: EDANS-DABCYL optical interference | shares compounds with KLK7 zymogen act | EDANS-DABCYL substrate fluorescence interference, no enzyme, 4 h; solvent 0%, active enzyme control 100% | activation, % at 7 µM | 3,200 compounds, 80% hits;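 active means activation above the all-compound mean plus 3 SD, ignoring values outside control-based bounds, cut at about 4.8% in these data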;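 further: value is the 4 h activation minus the activation read at time zero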
# K7 EDANS ctr: counter-screen for kallikrein-7 activators: EDANS-DABCYL interference, dose response; 250 compounds, 20% hits; AID 720493; EC50, µM; shares compounds with KLK7 zymogen act; EDANS-DABCYL peptide fluorescence interference, no enzyme;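 active means compounds that raise the fluorescence signal in this interference counterscreen, with EC50 at or below 10 µM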;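 further: intact quenched peptide substrate alone read at 355 nm excitation and 520 nm emission; signal is fluorescence gain from T0 to T4 after four hours at room temperature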
# * hit, by the source's call; i = inactive; nt = not tested or not shown. Most compounds without a hit are left out; they make up all but 2.9% or so of the library.
SMILES,PLC-gamma1 inh,ADAM17 inh,KLK7 zymogen act,ADAM10 inh,PLCb3 inh,KLK7 act conf,EDANS-DABCYL int,others
Cc1cc(C)cc(Cn2cc(CN3CC(N4CCSCC4)CS3(=O)=O)nn2)c1 (stereo not drawn),0.9,-4.4,-0.3,-6.9,-0.5,nt,nt,
COc1ccc(C(C)(NC(C)=O)c2nc(-c3cccc4cccnc34)cs2)cc1 (stereo not drawn),-13.7,-9.6,-0.5,-34.7,-11.4,nt,nt,
CN(C)S(=O)(=O)N1CCC(Oc2cccc(C(=O)NC3CCCCC3)c2)CC1,0.2,-3.7,0.0,-9.0,-5.4,nt,nt,
CCCCNc1nc(-c2ccccc2)c(C(=O)OCC)cc1C#N,-232.3,-18.9,-0.2,-58.8,-294.1,nt,nt,
O=C(Cc1cccs1)NCCn1ccc2ccccc21,-0.9,-1.9,0.1,6.9,2.6,nt,nt,
COc1cc2c(cc1OC)CN(CCC(C)c1ccc(Cl)cc1)CC2 (stereo not drawn),-15.6,-24.0,20.9*,-56.9,-16.4,148.0*,144.9*,
CCC(N=c1cc(-c2ccc(OC)cc2)oc2ccc(C)cc12)C(=O)O (stereo not drawn),i,i,36*,i,i,61*,72*,
CCCCNC(=O)COC(=O)c1c2c(nc3ccccc13)/C(=C/c1cccs1)CC2,i,-10.1,-1.3,-26.4,i,nt,nt,
Cn1c(=O)c2cc(NC(=O)CC(C)(C)C)ccc2n1-c1ccccc1F,-328.6,-449.5,15.5*,i,-416.0,-5.8,-16.3,
CCN(CC)c1ccc(NC(=O)c2ccc3c(c2)OCO3)c(C)c1,-0.2,3.4,-0.1,-1.4,-2.5,nt,nt,
Cc1ccc(-c2nc(C#N)c(NCCN3CCCCC3)o2)cc1,-194.5,-101.1,16.7*,-438.6,-290.1,6.1,7.2*,
COc1ccc(C2=NCCc3cc(OC)c(OC)cc32)cc1,-467.8,-14.1,30.2*,-36.9,-487.8,11.2,12.9*,
CCCSC1=C(C#N)C(c2ccc(OC)cc2)C2=C(CC(C)(C)CC2=O)N1 (stereo not drawn),-53.5,-13.3,16.5*,-39.1,-71.3,-1.1,-0.6,
CCOC(=O)[C@]12CCCC=C1N(Cc1ccc(OC)cc1)C(=O)[C@@H]2CC(=O)N1CCN(C(=O)c2ccco2)CC1,-0.5,-0.4,-0.4,-8.7,0.1,nt,nt,
CCCCNC(=O)NS(=O)(=O)c1ccc(NC(=O)CSc2nnc(-c3cccs3)n2-c2ccc(OC)cc2)cc1,2.1,2.1,0.0,5.6,2.6,nt,nt,
Cc1ccccc1NS(=O)(=O)c1ccc(C(=O)NCC(c2ccco2)N2CCCCC2)cc1 (stereo not drawn),-0.3,3.9,0.2,-0.4,0.1,nt,nt,
Cc1noc(C)c1C(=O)OCC(=O)Nc1ccccc1C(=O)NC(C)c1ccccc1 (stereo not drawn),-4.5,-4.6,0.0,-1.5,-2.3,nt,nt,
CN1CC=C2C(C#N)=C(N)C(C#N)(C#N)[C@H](c3cccc(Cl)c3)C2C1 (stereo partly drawn),-271.5,-141.5,12.8*,-458.6,-320.6,34.2*,35.3*,
Cc1ccc2nc(NC(=O)c3ccc(Cn4cc(Cl)cn4)o3)sc2c1,-109.5,-63.9,57.0*,-166.2,-142.0,-100.1,-80.7,
N#Cc1cnn2c3c(cnc12)C(=O)N1CCc2ccccc2C1C3 (stereo not drawn),-33.5,-63.1,76.6*,-251.2,-37.3,-181.5,-138.0,
CC[C@]12c3[nH]c4cc(-c5ccco5)ccc4c3CCN1C(=O)[C@@H](CC(=O)NCc1ccco1)C[C@@H]2C(=O)N1CCN(C(=O)c2ccco2)CC1,-328.9,-101.7,133.5*,-345.4,-477.3,95.5*,103.8*,
N=c1c(C(=O)NCCc2ccccc2)cc2c(=O)n3ccccc3nc2n1CCCN1CCOCC1,-278.9,i,29.2*,i,-385.6,7.9,7.7*,
Nc1ccc2nc3c(c(Cl)c2c1)CCCC3,i,-64.5,13.7*,-194.1,i,1.1,1.5,
COc1cccc(CC(=O)Nc2ccc3c(c2)OC2(CCCC2)O3)c1,3.2,-2.2,0.1,6.9,-10.6,nt,nt,
COc1ccc(-c2cc(C(=O)N(C)CC(=O)Nc3ccccc3Br)c3ccccc3n2)cc1OC,-347.2,-28.9,5.3,-109.4,-352.2,nt,nt,
SMILES,PLC-gamma1 inh,ADAM17 inh,KLK7 zymogen act,ADAM10 inh,PLCb3 inh,KLK7 act conf,EDANS-DABCYL int,others
Cn1c(=O)c2cc(NC(=O)CCc3ccc4c(c3)OCO4)ccc2n1Cc1ccc(F)cc1,-205.4,-244.2,31.6*,i,-259.6,64.8*,71.9*,
COc1cc2ccc(=O)oc2cc1OCC(O)C(C)(C)O (stereo not drawn),i,i,21.0*,i,i,32.9*,47.6*,
CN(C)/C=N/c1nc2nccc(-c3cccnc3)n2n1,-292.2,-77.0,13.0*,-307.3,-384.3,64.8*,61.9*,
CN(C(=O)CNC(=O)c1ccccc1OCC(=O)Nc1ccc(I)cc1)c1ccccc1,-1.1,-0.9,1.1,1.1,-0.8,nt,nt,
CC(C)NC(=O)C1(C)CCCN1Cc1csc2ccccc12 (stereo not drawn),2.6,1.0,0.4,5.5,0.4,nt,nt,
CCCN(CCC)CCNC(=O)CCC(=O)Nc1ccc2nc(N3CCOCC3)cc(C)c2c1,i,i,57.4*,i,i,153.1*,144.1*,
COCCNC(=O)Cc1c(C)c2cc3c(cc2oc1=O)OC(C)(C)CC3,-183,i,13*,i,-229,15*,10.0*,K7 EDANS ctr=>70
Cc1cc2c([nH]c3ccccc32)c(C)n1,i,-377.2,33.3*,i,i,28.0*,24.6*,
c1cnn2c(-c3ccc4c(c3)CCO4)cnc2c1,-316.4,-11.6,4.4,-31.0,-393.9,nt,nt,
N#CC1=C(N)C(C#N)(C#N)C(c2ccncc2)C2CN(C(=O)OCc3ccccc3)CC=C12 (stereo not drawn),-82.0,-104.9,17.3*,-293.8,-101.6,36.0*,35.2*,
COc1ccc(NC(=O)c2ccc(S(=O)(=O)N3CC(C)CC(C)C3)cc2)cc1S(N)(=O)=O (stereo not drawn),0.4,-20.5,18.3*,-208.1,-5.5,23.7*,14.3*,K7 EDANS ctr=i
CNc1cncc(-c2cccc(NS(C)(=O)=O)c2)n1,i,i,129.6*,i,i,44.7*,56.5*,
O=C(CCc1nc(-c2ccccc2F)no1)NCCc1ccc(F)cc1,-0.5,-2.2,-0.4,-2.6,0.2,nt,nt,
Cc1ccc(C)c(OCCC(=O)Nc2cc(S(=O)(=O)N3CCCCC3)ccc2C)c1,2.5,-0.1,0.1,-7.9,4.6,nt,nt,
C=CCn1c(=NC(=O)c2ccc(S(=O)(=O)N3CCc4ccccc4C3)cc2)sc2cc(S(N)(=O)=O)ccc21,-187.6,-45.9,65.8*,-207.2,-256.4,70.4*,-208.4,K7 EDANS ctr=>69.5
